Assay results from PubChem BioAssay (NCATS).
Results filed as inconclusive are left out. Where a call stands in place of a potency, no number is given. The source made the active and inactive calls. Unless noted, calls follow the shape of the dose curve; as a rule, active = well fitted curve in the direction sought with a large enough effect; inconclusive = small, poorly fitted or top-dose-only effect, or another doubt; inactive = no such curve, though single readings can be large; an effect the other way counts as inactive or inconclusive.

Legend:
[1] = target: ATP-dependent 6-phosphofructokinase (Trypanosoma brucei brucei) (UniProt O15648); assay: qHTS Assay to Find Inhibitors of T. brucei phosphofructokinase: hit validation (AID 492961);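 also: luminescence reports ADP formed as PFK phosphorylates fructose-6-phosphate with ATP; series mostly up to about 51 µM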
Summary of the method: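 Measures ADP output of PFK (1.25 nM) at 0.1 mM ATP, 0.5 mM F6P, pH 8.0 TEA buffer with 5 mM MgCl2. No-enzyme wells define full inhibition; uninhibited enzyme wells define zero.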

[2] = target: Thyrotropin-releasing hormone receptor (Homo sapiens) (UniProt P34981); assay: qHTS for Small Molecule Agonists and Allosteric Enhancers of Human TRH Receptor: Validation Screen for Agonists (AID 493127;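 active = calcium activation more than 3 SD above the typical response in the agonist read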;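 also: intracellular calcium rise by fluo-8 fluorescence before TRH EC20 addition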); settings: TRH receptor agonist cell assay; at 2 µM; stronger effect = higher value
Summary of the method: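 Compounds are added by online pintool to dye-loaded TRHR cells while fluorescence is recorded every second. A rise in calcium signal during the agonist read marks activation; a later 10 nM TRH addition (EC20) serves the separate enhancer mode.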

[3] = target: Galactokinase (Homo sapiens) (UniProt P51570); assay: qHTS Validation Assay for Inhibitors of Human Galactokinase (GALK) (AID 493189)
Chain of Galactokinase (Homo sapiens) (P51570 whole entry, looked up): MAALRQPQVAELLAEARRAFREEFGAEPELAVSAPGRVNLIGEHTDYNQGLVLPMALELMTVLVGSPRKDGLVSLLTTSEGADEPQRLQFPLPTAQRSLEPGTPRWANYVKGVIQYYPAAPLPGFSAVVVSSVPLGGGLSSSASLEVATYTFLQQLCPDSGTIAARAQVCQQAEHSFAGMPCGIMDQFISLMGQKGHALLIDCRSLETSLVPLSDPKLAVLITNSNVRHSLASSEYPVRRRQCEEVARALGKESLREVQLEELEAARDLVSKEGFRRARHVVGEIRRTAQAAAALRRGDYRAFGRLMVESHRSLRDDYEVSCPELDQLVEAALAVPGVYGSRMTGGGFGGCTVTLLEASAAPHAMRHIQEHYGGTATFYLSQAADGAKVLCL
Summary of the method: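 Enzyme activity is inferred from ATP consumption: human GALK phosphorylates galactose (100 uM) using 35 uM ATP for 1 h at room temperature, and luciferase-based Kinase-Glo Plus reports unconsumed ATP.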

[4] = Validation screen for small molecules that induce DNA re-replication in SW480 colon adenocarcinoma cells (AID 504364)
Summary of the method: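 Image-based qHTS: compounds were incubated with SW480 cells for 48 hr, nuclei stained with Hoechst, and per-nucleus fluorescence intensity scanned to flag cells with excess DNA content.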

[5] = target: Ubiquitin carboxyl-terminal hydrolase 1 (Homo sapiens) (UniProt O94782); assay: Inhibitors of USP1/UAF1: Pilot qHTS (AID 504865); also: nearly all actives have a fitted effect of over 35% in size; also: potency is read from the fitted curve at half-maximal effect
Chain of Ubiquitin carboxyl-terminal hydrolase 1 (Homo sapiens) (O94782 whole entry, looked up): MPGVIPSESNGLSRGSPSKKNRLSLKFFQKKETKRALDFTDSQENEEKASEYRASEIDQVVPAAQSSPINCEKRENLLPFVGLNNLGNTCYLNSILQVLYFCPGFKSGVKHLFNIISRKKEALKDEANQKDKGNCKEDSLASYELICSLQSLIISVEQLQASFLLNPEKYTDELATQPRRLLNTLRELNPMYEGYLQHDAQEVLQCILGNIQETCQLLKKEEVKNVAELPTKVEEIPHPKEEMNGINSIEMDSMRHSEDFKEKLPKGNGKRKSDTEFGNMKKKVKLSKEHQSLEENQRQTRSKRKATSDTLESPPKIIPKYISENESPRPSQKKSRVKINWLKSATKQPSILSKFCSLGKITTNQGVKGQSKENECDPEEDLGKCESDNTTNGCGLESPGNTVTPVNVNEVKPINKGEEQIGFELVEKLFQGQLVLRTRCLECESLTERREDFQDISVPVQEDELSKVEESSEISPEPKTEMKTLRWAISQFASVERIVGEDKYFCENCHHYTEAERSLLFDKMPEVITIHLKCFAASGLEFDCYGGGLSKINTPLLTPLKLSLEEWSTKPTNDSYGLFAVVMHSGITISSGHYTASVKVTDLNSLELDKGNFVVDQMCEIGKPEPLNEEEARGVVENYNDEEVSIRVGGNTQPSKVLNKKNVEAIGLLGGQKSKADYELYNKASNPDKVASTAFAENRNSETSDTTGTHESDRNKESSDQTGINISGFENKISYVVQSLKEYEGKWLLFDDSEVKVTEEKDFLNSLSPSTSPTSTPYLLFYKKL
Summary of the method: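 Enzyme-free wells gave the negative control, while test wells held 1nM USP1/UAF1 preincubated with compound for 15 min at room temperature. Ub-Rho at 150nM final started the reaction, and fluorescence at 480/540 nm was recorded kinetically.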

[6] = target: Estrogen receptor (Homo sapiens) (UniProt P03372); assay: qHTS assay for small molecule antagonists of estrogen receptor alpha signaling (AID 588513; active = well fitted curve in the direction sought with a large enough effect in the signal ratio, with a control signal flat, not every such curve was filed as active; the % refers to the signal ratio)
Chain of Estrogen receptor (Homo sapiens) (P03372 whole entry, looked up): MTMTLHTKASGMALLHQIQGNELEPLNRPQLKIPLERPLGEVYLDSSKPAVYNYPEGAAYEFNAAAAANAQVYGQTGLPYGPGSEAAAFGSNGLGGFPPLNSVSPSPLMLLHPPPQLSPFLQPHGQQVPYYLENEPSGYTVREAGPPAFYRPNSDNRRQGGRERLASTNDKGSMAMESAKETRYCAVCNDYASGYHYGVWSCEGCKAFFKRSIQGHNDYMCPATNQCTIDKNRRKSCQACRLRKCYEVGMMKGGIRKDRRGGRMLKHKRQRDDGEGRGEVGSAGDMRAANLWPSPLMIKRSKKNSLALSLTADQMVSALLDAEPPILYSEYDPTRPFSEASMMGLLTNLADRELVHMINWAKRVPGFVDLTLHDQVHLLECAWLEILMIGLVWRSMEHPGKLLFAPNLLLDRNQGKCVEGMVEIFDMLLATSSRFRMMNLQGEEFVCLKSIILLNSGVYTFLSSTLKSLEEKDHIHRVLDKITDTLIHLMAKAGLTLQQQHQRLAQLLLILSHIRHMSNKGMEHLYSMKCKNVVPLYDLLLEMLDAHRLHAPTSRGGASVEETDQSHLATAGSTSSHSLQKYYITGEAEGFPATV
Summary of the method: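 Antagonist-mode qHTS in ER-alpha-UAS-bla HEK 293 cells: compound titration, 0.5nM estradiol for 18 h, CCF4 fluorescence, Hill-derived IC50.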

[7] = target: D(1A) dopamine receptor (Homo sapiens) (UniProt P21728); assay: HTS Assay for Allosteric Agonists of the Human D1 Dopamine Receptor: Primary Screen for Potentiators (AID 488982)
Chain of D(1A) dopamine receptor (Homo sapiens) (P21728 whole entry, looked up): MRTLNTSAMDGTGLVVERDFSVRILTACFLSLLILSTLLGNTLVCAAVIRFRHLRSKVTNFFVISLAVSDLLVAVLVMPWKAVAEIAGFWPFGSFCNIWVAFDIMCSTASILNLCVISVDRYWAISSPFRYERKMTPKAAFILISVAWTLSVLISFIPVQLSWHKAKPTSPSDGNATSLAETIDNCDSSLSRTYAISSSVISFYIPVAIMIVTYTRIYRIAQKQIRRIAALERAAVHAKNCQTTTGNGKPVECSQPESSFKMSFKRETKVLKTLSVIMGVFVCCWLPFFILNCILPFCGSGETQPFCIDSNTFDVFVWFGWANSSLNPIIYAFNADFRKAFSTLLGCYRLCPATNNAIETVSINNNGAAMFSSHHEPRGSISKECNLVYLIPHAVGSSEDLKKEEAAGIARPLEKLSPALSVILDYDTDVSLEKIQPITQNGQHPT
Summary of the method: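 Calcium flux in an inducible, force-coupled HEK293 Trex D1 line (overnight at 30 C): agonist mode is the 180 s kinetic read after compound; potentiator mode is the following 180 s read after dopamine at EC20.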

[8] = target: D(1A) dopamine receptor (Homo sapiens) (UniProt P21728); assay: HTS Assay for Allosteric Agonists of the Human D1 Dopamine Receptor: Primary Screen for Antagonists (AID 488983);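 also: calcium flux response to an EC80 dopamine challenge measured with no-wash dye; nearly all actives have a fitted effect of over 65% in size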
Summary of the method: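 Kinetic fluorescence at 1 cycle/sec tracked intracellular calcium in force-coupled, tetracycline-inducible HEK293 T-REx D1 cells. Loss of response to an EC80 dopamine dose, given 180 s after compound, marked antagonists.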

[9] = Validation screen for small molecules that induce genotoxicity in human embryonic kidney (HEK293T) cells expressing luciferase-tagged ELG1 (AID 493106)
Summary of the method: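 Cells were dispensed at 2,000 per well, then 23 nL compound or DMSO was pinned in. After 16 hr at 37 °C and 5% CO2, ONE-Glo reagent was added. Luciferase activity was measured following 30 min at room temperature.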

[10] = target: ATPase family AAA domain-containing protein 5 (Homo sapiens) (UniProt Q96QE3); assay: Validation screen for small molecules that inhibit ELG1-dependent DNA repair in human embryonic kidney (HEK293T) cells expressing luciferase-tagged ELG1 (AID 493107);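 also: cells co-treated with the DNA-damaging agent 5-fluorouridine alongside compound; series mostly up to about 46 µM; inhibitors lower the ELG1-luciferase luminescence signal; nearly all actives have a fitted effect of over 70% in size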
Chain of ATPase family AAA domain-containing protein 5 (Homo sapiens) (Q96QE3 whole entry, looked up, the tested form may be a part): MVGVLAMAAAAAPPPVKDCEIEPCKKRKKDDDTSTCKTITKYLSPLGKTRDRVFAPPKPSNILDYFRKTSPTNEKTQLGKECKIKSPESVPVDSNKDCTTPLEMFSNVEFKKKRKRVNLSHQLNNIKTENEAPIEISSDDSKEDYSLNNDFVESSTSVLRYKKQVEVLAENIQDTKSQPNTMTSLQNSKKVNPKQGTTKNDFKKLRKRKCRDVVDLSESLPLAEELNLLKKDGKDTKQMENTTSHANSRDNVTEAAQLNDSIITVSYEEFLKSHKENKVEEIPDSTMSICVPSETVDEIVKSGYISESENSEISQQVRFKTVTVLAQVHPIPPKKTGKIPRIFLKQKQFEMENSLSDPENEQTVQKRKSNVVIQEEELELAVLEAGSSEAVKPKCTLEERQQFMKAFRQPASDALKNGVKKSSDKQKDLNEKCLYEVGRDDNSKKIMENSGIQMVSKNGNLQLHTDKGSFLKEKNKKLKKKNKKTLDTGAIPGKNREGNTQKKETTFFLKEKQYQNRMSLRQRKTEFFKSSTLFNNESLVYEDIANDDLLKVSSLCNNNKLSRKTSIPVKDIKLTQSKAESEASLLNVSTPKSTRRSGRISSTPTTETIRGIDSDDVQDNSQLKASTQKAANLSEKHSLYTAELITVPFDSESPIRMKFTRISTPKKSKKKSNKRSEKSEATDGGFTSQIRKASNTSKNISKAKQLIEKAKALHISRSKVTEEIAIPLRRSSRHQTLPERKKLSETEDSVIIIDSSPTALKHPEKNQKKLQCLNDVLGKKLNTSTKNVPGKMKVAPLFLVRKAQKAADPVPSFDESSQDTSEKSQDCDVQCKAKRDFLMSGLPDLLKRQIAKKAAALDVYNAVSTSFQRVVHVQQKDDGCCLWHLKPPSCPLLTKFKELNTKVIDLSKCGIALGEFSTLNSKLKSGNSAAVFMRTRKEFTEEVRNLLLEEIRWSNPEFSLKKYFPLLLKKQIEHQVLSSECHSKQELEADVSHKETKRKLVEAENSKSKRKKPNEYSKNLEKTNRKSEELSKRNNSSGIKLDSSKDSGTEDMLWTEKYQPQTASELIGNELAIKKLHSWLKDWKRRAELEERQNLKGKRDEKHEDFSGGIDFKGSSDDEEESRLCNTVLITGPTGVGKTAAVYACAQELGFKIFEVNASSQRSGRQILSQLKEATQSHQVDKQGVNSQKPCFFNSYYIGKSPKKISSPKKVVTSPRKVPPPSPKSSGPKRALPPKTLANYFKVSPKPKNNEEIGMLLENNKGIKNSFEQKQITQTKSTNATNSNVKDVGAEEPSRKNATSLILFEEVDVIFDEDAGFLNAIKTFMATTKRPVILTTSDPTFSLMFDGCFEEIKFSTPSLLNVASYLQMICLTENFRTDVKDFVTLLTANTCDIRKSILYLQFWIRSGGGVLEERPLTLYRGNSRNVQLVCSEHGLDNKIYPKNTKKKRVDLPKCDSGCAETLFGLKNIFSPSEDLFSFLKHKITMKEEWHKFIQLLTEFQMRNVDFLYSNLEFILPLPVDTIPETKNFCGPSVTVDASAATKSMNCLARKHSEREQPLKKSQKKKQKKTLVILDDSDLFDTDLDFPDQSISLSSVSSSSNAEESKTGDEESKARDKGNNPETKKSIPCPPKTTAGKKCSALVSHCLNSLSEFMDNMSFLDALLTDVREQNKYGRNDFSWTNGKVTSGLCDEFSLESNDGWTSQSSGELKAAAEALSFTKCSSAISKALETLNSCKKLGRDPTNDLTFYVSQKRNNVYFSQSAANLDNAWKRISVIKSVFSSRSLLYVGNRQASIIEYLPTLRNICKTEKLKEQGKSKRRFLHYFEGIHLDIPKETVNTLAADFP
Summary of the method: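 Cells are dispensed in 1536-well format, then 5-fluorouridine and compound are pinned in. After a 16 hr incubation at 37 °C and 5% CO2, ONE-Glo is added and luciferase measured on a CCD imager.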

[11] = Nrf2 qHTS screen for inhibitors: Validation (AID 493153; active = well fitted inhibition curve with a large enough effect in the main read-out, with a control signal flat, not every such curve was filed as active); settings: viability change: measured here: cytotoxicity max response
Summary of the method: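 A549 ARE_Fluc, 5% FBS OPTI-MEM; cpd titration, 18-24 h, 37°C/5% CO2. Read 1: CellTiter-Fluor (Ex 405/Em 525), cytotox. Read 2: luciferase lum, Nrf2 activity.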

[12] = qHTS for Inhibitors of Cell Surface uPA Generation: Validation Assay (AID 493164);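 also: RAW 264.7 macrophage cells exposed to compound for 18 h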
Summary of the method: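 ATP-Lite luminescence read-out: ATP remains high when uPA activity-dependent LF translocation into the cytoplasm is blocked. RAW 264.7 cells, 18 h compound exposure at 37 C; 7-point titration, 2.45 nM to 38.3 uM final.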

[13] = target: Peptidyl-prolyl cis-trans isomerase NIMA-interacting 1 (Homo sapiens) (UniProt Q13526); assay: qHTS Validation Assay to Find Inhibitors of Pin1 (AID 504536; active = well fitted inhibition curve with a large enough effect in the polarisation, with a control signal flat, not every such curve was filed as active; the % refers to the polarisation)
Chain of Peptidyl-prolyl cis-trans isomerase NIMA-interacting 1 (Homo sapiens) (Q13526 whole entry, looked up): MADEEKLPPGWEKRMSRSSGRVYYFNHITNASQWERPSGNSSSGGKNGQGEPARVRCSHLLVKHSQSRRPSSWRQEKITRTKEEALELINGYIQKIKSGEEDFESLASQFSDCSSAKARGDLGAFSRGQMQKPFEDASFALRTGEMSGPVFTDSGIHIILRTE
Summary of the method: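 Fluorescence polarization competition: compounds (titration) displace HiFluor-488-labeled Pin1-1b peptide from Pin1 (0.3 uM final) in pH 7.5 HEPES buffer with DTT, 10 min at room temperature; %Activity normalized to no-enzyme wells, curves fitted.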

[14] = target: Phosphoglycerate kinase, glycosomal (Trypanosoma brucei brucei) (UniProt P07378); assay: qHTS Validation Assay to Find Inhibitors of Phosphoglycerate Kinase (AID 504547)
Chain of Phosphoglycerate kinase, glycosomal (Trypanosoma brucei brucei) (P07378 whole entry, looked up): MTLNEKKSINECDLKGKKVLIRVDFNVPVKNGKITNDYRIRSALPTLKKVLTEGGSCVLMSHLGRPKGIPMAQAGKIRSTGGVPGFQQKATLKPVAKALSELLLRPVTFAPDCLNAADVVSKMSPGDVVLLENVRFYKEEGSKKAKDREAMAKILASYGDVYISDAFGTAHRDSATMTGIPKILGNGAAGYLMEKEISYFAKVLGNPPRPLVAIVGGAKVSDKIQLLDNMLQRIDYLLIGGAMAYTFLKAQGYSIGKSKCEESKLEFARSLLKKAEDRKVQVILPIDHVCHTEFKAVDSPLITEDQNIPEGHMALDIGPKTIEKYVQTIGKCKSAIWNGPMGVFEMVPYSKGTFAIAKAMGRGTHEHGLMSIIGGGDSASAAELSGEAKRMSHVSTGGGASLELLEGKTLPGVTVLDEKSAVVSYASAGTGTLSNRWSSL
Summary of the method: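 Luminescence end-point (Kinase-Glo Plus, 10 min) after a 60 min room-temperature coupled reaction. GAPDH at 100nM final supplies 1,3-BPG to PGK. Buffer: 100mM TEA pH 7.6, 5mM MgCl2, 0.01% Tween-20. Wells lacking PGK served as controls.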

[15] = target: phosphoglycerate mutase (Leishmania major) (UniProt Q4Q090); assay: qHTS Validation Assay to Find Inhibitors of Phosphoglycerate Mutase (AID 504548); also: series mostly up to about 58 µM
Summary of the method: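 Lm PGAM 1.25nM final; 100 mM TEA pH 7.6, 5 mM MgCl2, 0.01% Tween-20; 45 min RT; Kinase-GloPlus, 10 min; end-point luminescence. Enzyme-free wells as negative controls.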

[16] = Inducers of the Endoplasmic Reticulum Stress Response (ERSR) in human glioma: Validation (AID 504836)
Summary of the method: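 ERSR induction read as luciferase luminescence (Bright-Glo, 10 min at room temperature) in stably transfected human U87-MG glioma cells exposed to compounds for 16 h, using GRP78 as sensor.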

[17] = qHTS for Inhibitors of ATXN expression: Validation (AID 588378); also: series mostly up to about 57 µM; nearly all actives have a fitted effect of over 75% in size
Summary of the method: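 After a 2 h attachment and 24 h compound incubation, HEK293-ATXN2-FFLuc wells are read for fluorescence at 405 nm excitation/525 nm emission as a viability measure, then for Bright-Glo luminescence reflecting ATXN2 expression.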

[18] = target: DNA dC->dU-editing enzyme APOBEC-3G (Homo sapiens) (UniProt Q9HC16); assay: qHTS for inhibitors of Vif-A3G interactions: Validation (AID 588379)
Chain of DNA dC->dU-editing enzyme APOBEC-3G (Homo sapiens) (Q9HC16 whole entry, looked up): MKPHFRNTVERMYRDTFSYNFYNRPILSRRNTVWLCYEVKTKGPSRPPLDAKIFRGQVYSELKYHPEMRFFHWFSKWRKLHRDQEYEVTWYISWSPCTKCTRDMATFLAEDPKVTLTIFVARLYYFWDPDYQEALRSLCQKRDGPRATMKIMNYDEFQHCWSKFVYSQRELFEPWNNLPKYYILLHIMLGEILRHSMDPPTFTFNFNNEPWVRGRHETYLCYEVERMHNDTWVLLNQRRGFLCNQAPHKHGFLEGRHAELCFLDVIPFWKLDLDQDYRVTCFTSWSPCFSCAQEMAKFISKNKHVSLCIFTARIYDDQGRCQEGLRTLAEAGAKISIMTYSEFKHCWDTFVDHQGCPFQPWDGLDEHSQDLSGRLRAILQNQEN
Summary of the method: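 Yellow fluorescence (Ex 488, Em 500-530) of Vif-coexpressing HeLa A3G-eYFP cells, scanned by Acumen cytometer, reports blocked A3G degradation. Cells plated at 700/well overnight at 37 deg C before compound addition, then a further overnight compound incubation at 37 deg C.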

[19] = target: Estrogen receptor (Homo sapiens) (UniProt P03372); assay: qHTS assay for small molecule agonists of estrogen receptor alpha signaling (AID 588514; calls by dose curve; also: nearly all actives have a fitted effect of over 70% in size)
Summary of the method: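 Efficacy is expressed against 20 nM 17-beta-estradiol (100%) and DMSO basal (0%); EC50 from Hill equation. Assay: beta-lactamase reporter in ER-alpha-UAS-bla HEK 293 cells, 18 h compound incubation, CCF4 detection.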

C[C@]12CCC(=O)C=C1CC[C@@H]1[C@@H]2CC[C@]2(C)C(=O)CC[C@@H]12
outcome [1]: inactive | activation [2]: 2.12% (inactive) | outcome [3]: inactive | outcome [4]: inactive | Potency [5]: inactive | outcome [6]: inactive

O=c1[nH]oc2c1CCNC2
outcome [7]: inactive | outcome [8]: inactive | outcome [9]: inactive | outcome [10]: inactive | outcome [11]: inactive | viability change [11]: -2.38% | outcome [12]: inactive | outcome [4]: inactive | outcome [13]: inactive | outcome [14]: inactive | outcome [15]: inactive | outcome [16]: inactive | Potency [5]: inactive | outcome [17]: inactive | outcome [18]: inactive

C[C@]12CC[C@@H]3c4ccc(OC(=O)N(CCCl)CCCl)cc4CC[C@H]3[C@@H]1CC[C@@H]2O
outcome [1]: inactive | Potency [5]: 50.1 µM (active)

C=C(C)[C@H]1CN[C@H](C(=O)O)[C@H]1CC(=O)O
outcome [7]: inactive | outcome [8]: inactive | outcome [1]: inactive | outcome [9]: inactive | outcome [10]: inactive | activation [2]: 1.12% (inactive) | outcome [11]: inactive | viability change [11]: 1.68% | outcome [12]: inactive | outcome [3]: inactive | outcome [4]: inactive | outcome [13]: inactive | outcome [14]: inactive | outcome [15]: inactive | outcome [16]: inactive | Potency [5]: inactive | outcome [17]: inactive

COP(=S)(OC)Oc1ccc(S(=O)(=O)N(C)C)cc1
outcome [1]: inactive | Potency [5]: inactive

O=C(CCCN1CCC2(CC1)C(=O)NCN2c1ccccc1)c1ccc(F)cc1
outcome [7]: inactive | outcome [9]: inactive | outcome [12]: inactive | outcome [3]: inactive | outcome [4]: inactive | outcome [13]: inactive | outcome [14]: inactive | outcome [15]: inactive | Potency [5]: inactive | outcome [17]: inactive | outcome [18]: inactive

CC(NC(C)(C)C)C(=O)c1cccc(Cl)c1 (centres undefined)
outcome [8]: inactive | outcome [9]: inactive | outcome [10]: inactive | activation [2]: -0.188% (inactive) | outcome [11]: inactive | viability change [11]: 5.02% | outcome [12]: inactive | outcome [3]: inactive | outcome [4]: inactive | outcome [13]: inactive | outcome [14]: inactive | outcome [15]: inactive | outcome [16]: inactive | Potency [5]: inactive | outcome [17]: inactive

Oc1ccc(Cl)cc1
outcome [1]: inactive | Potency [5]: inactive

CN1C(=O)C(O)N=C(c2ccccc2)c2cc(Cl)ccc21 (centres undefined)
outcome [1]: inactive | Potency [5]: inactive

C[C@](O)(CS(=O)(=O)c1ccc(F)cc1)C(=O)Nc1ccc(C#N)c(C(F)(F)F)c1
outcome [1]: inactive

NCCc1ccc(O)cc1
outcome [7]: inactive | outcome [8]: inactive | outcome [9]: inactive | outcome [10]: inactive | activation [2]: 1.31% (inactive) | outcome [11]: inactive | viability change [11]: -8.88% | outcome [12]: inactive | outcome [3]: inactive | outcome [4]: inactive | outcome [13]: inactive | outcome [14]: inactive | outcome [15]: inactive | outcome [16]: inactive | Potency [5]: inactive | outcome [17]: inactive | outcome [6]: inactive | Potency [19]: inactive

CCOP(=S)(OCC)Oc1ccc2c(C)c(Cl)c(=O)oc2c1
outcome [1]: inactive | Potency [5]: inactive

CC(C)(C)NCC(O)c1ccccc1Cl (centres undefined)
outcome [7]: inactive | outcome [8]: inactive | outcome [1]: inactive | outcome [9]: inactive | outcome [10]: inactive | activation [2]: 0.312% (inactive) | outcome [11]: inactive | viability change [11]: 0.543% | outcome [12]: inactive | outcome [3]: inactive | outcome [4]: inactive | outcome [13]: inactive | outcome [14]: inactive | outcome [15]: inactive | outcome [16]: inactive | Potency [5]: inactive | outcome [17]: inactive

CC(C)c1cccc(C(C)C)c1O
outcome [7]: inactive | outcome [9]: inactive | outcome [10]: inactive | activation [2]: -6.88% (inactive) | outcome [11]: inactive | viability change [11]: 0.059% | outcome [12]: inactive | outcome [3]: inactive | outcome [4]: inactive | outcome [13]: inactive | outcome [14]: inactive | outcome [15]: inactive | outcome [16]: inactive | Potency [5]: inactive | outcome [17]: inactive | outcome [6]: inactive | Potency [19]: inactive

CCCCCCCCCC(=O)O[C@H]1CC[C@H]2[C@@H]3CCC4=CC(=O)CC[C@@H]4[C@H]3CC[C@]12C
outcome [1]: inactive

Nc1nc(N)nc(NC2CC2)n1
outcome [1]: inactive | Potency [5]: inactive

CC(C)C[C@H]1C(=O)N2CCC[C@H]2[C@]2(O)O[C@](NC(=O)[C@@H]3C=C4c5cccc6[nH]c(Br)c(c56)C[C@H]4N(C)C3)(C(C)C)C(=O)N12
outcome [7]: inactive | outcome [9]: inactive | outcome [16]: inactive | Potency [5]: inactive

CC(=O)N1CCN(c2ccc(OC[C@H]3CO[C@](Cn4ccnc4)(c4ccc(Cl)cc4Cl)O3)cc2)CC1
outcome [9]: inactive

CN=C(NC#N)NCCSCc1nc[nH]c1C
outcome [11]: inactive | viability change [11]: 0.983%

Clc1cccc(SC2CCNCC2)n1
outcome [18]: inactive

C=CCN1C[C@H](C)N([C@H](c2ccc(C(=O)N(CC)CC)cc2)c2cccc(OC)c2)C[C@H]1C
outcome [18]: inactive
